About 83,000 compounds went through this panel and 20% of them were active in at least one assay; those are over-represented in the sample as a whole.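 In brief: 96-well plates, 48 h treatment, single concentration, percent growth endpoint.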 Values without a mark were called inactive. The source made the active and inactive calls. The calls were made as follows: active = growth percent below 10; inactive = the rest.
The molecules below were run on HCC-2998 colon (assay: NCI-60 one-dose screen, 48 h (100 = growth as untreated, 0 = no growth, -100 = all killed)). Conditions: 10 µM.
With `O=C(Nc1cccc(C(F)(F)F)c1)c1cncc(C#Cc2cnc3cccnn23)c1` the growth was 46.9%. `CCOc1ccc(/C=N/NC(=O)Cn2nc(Cc3ccccc3)c3onc(C)c3c2=O)cc1` gave a growth of 60.6%. For `COc1cc(/C=C/C(=O)c2ccc(C(F)(F)F)cc2)ccc1Oc1nc(Nc2ccc(F)cc2)nc(N(C)C)n1`, the growth was 97.9%. `CC(=O)c1cc(C(=O)N2c3ccccc3Sc3ccccc32)n2ccc(C)cc12` was tested, and the growth was 32.7%. For `CC1(C)CC[C@]2(C(=O)N3CCOCC3)CC[C@]3(C)C(=CC[C@@H]4[C@@]5(C)CC[C@H](NCO)C(C)(C)[C@@H]5CC[C@]43C)[C@H]2C1`, the growth was -78.1% (active). Work on `COC[C@@H](CC(C)C)N=C1NC(=O)/C(=C/c2ccc3ncsc3c2)N1` yielded a growth of 15.5%. With `CN1CCN(Cc2ccc(C(=O)Nc3cccc(Nc4ccc5c(O)cccc5n4)c3)cc2C(F)(F)F)CC1` the growth was -93.2% (active). For `O=C(Nc1nc2ccc([N+](=O)[O-])cc2s1)Nc1ccccc1I`, the growth was 4.48% (active). `CN1CCCN(Cc2ccc(C(=O)Nc3cccc(Nc4ccc5cc(O)ccc5n4)c3)cc2C(F)(F)F)CC1` was tested, and the growth was -15.1% (active). With `COc1ccc(N2N=C(c3ccc4c(c3)OCCO4)CC2c2cccc(NC(=O)CCCNS(=O)(=O)c3ccc(F)cc3)c2)cc1` (centres undefined) the growth was 77.1%. `CC(=O)Nc1ccc(-n2cnc3cc(-c4ccc(O)cc4)ccc32)cc1F` gave a growth of 33.3%. `O=C1NC(=NC2CCCCCC2)N/C1=C\c1ccc2ncoc2c1` was tested, and the growth was 68.8%. `COC1=C[C@@]23CCC(=O)N2CCc2cc4c(cc2[C@H]3[C@H]1OC(=O)C(C)(C)O)OCO4` showed a growth of 103%. For `CCN1CCN(Cc2ccc(C(=O)Nc3cccc(-c4cn(-c5ccc6oc(=O)ccc6c5)nn4)c3)cc2C(F)(F)F)CC1`, the growth was -100% (active). `CN1C(=O)N(C)C2SC(N/N=C/c3cccs3)=NC21` (centres undefined) was tested, and the growth was 54.2%. With `CC(=O)Nc1ccc(-c2cn(-c3cccc(C(=O)Nc4cc(CN5CCOCC5)cc(C(F)(F)F)c4)c3)nn2)cn1` the growth was -95.6% (active). `Cc1cc(C)cc(Oc2cccc(-c3c(C)nnn3C3CCN(CCN(C)C)CC3)n2)c1` was tested, and the growth was 0.234% (active). In the case of `CC1=C(c2cc(-c3ccc(Cl)cc3)c(C#N)c(N)n2)C(c2ccccc2)NC(=S)N1` (centres undefined), the growth is reported as 83.3%. `Cc1ccc(-c2nc3ccc(C(=O)N=Nc4c(O)[nH]c5ccc(Br)cc45)cc3[nH]2)cc1` gave a growth of 20.5%. `O=C(Nc1ccc(I)cc1F)c1cc(-c2ccc(F)cc2F)ccc1O` was tested, and the growth was 5.11% (active). `CN1CCc2c(sc3ncnc(N/N=C/c4ccc5ccccc5c4)c23)C1` gave a growth of 73.8%. `COc1cc2c3c(n(CCCN4CCOCC4)c(=O)c2cc1OC)-c1nc2c(cc1C3=O)OCO2` gave a growth of 37.7%. `Cn1c(O)c(N=Nc2nc(-c3cc4ccccc4oc3=O)cs2)c2cc(Br)ccc21` gave a growth of 97.7%. Work on `COc1ccc(CCN2C(=O)/C(=C/c3csc(C#N)n3)SC2=S)cc1OC` yielded a growth of 116%. With `COc1ccc2c3nc4cc(C)c(C)cc4nc3n(CCN(C)C)c2c1` the growth was -56.1% (active). With `C=C1CCC2C3(C)COC(c4c(F)cccc4F)OC3CCC2(C)C1CC(O)C1=CCOC1=O` (centres undefined) the growth was 52.1%. `Cc1cccc2cc(-c3cc(-c4ccccc4)nc(=S)[nH]3)c(Cl)nc12` showed a growth of 93.1%. In the case of `COc1ccc(/C=C/C(=O)c2ccc(N3CCN(C)CC3)cc2)c(C(F)(F)F)c1`, the growth is reported as -49.4% (active). `Cc1cccc(NC(=O)CSc2nc3ccc(F)cc3c(=O)n2-c2ccc(Cl)cc2)c1C` gave a growth of 94.5%. Molecule `CC1(c2ccccc2)NC(=O)N(CC(=O)Nc2ccc(C(=O)/C=C/C=C/c3ccccc3)cc2)C1=O` (centres undefined) has a growth of 87.2%. Work on `CCOP(=O)(OCC)O[C@H]1CC[C@]2(C)[C@H]3CC[C@@H]4[C@@H]([C@](C)(O)CCC=C(C)C)CC[C@@]4(C)[C@]3(C)CC[C@H]2C1(C)C` yielded a growth of 36%. With `COc1cccc(-c2ccnc(/N=C(\N)Nc3ccc(S(=O)(=O)Nc4nc(C)cc(C)n4)cc3)n2)c1` the growth was 114%. For `COc1ccc2[nH]c(=O)c(CSc3cccc(N)c3)cc2c1`, the growth was 44.6%. For `C/C(=N\N=C\c1ccc(Cl)c([N+](=O)[O-])c1)c1ccc2c(c1)Nc1ccccc1S2`, the growth was 8.71% (active). Molecule `COc1cc(-c2nc3cc(Cl)c(Cl)cc3[nH]2)ccc1OCc1nnc(-c2ccc(Br)cc2)o1` has a growth of 69.2%. Molecule `O/N=C(\CSc1nnc(-c2c[nH]c3ccccc23)n1-c1ccccc1)c1ccc(Cl)cc1` has a growth of 17%. `CCOc1ccc(Nc2nc3ccccc3nc2Nc2ccc(OCC)cc2)cc1` gave a growth of 90.2%.

The molecules below were run on KM12 colon in the same assay as above. Conditions: 10 µM.
With `O=C(Nc1cccc(C(F)(F)F)c1)c1cncc(C#Cc2cnc3cccnn23)c1` the growth was 7.46% (active). `CCOc1ccc(/C=N/NC(=O)Cn2nc(Cc3ccccc3)c3onc(C)c3c2=O)cc1` gave a growth of 66.4%. With `COc1cc(/C=C/C(=O)c2ccc(C(F)(F)F)cc2)ccc1Oc1nc(Nc2ccc(F)cc2)nc(N(C)C)n1` the growth was 87.8%. For `CC(=O)c1cc(C(=O)N2c3ccccc3Sc3ccccc32)n2ccc(C)cc12`, the growth was 28.3%. In the case of `CC1(C)CC[C@]2(C(=O)N3CCOCC3)CC[C@]3(C)C(=CC[C@@H]4[C@@]5(C)CC[C@H](NCO)C(C)(C)[C@@H]5CC[C@]43C)[C@H]2C1`, the growth is reported as -90.5% (active). `COC[C@@H](CC(C)C)N=C1NC(=O)/C(=C/c2ccc3ncsc3c2)N1` showed a growth of 21%. `CN1CCN(Cc2ccc(C(=O)Nc3cccc(Nc4ccc5c(O)cccc5n4)c3)cc2C(F)(F)F)CC1` was tested, and the growth was -76.7% (active). In the case of `O=C(Nc1nc2ccc([N+](=O)[O-])cc2s1)Nc1ccccc1I`, the growth is reported as 2.86% (active). Work on `CN1CCCN(Cc2ccc(C(=O)Nc3cccc(Nc4ccc5cc(O)ccc5n4)c3)cc2C(F)(F)F)CC1` yielded a growth of 25.8%. In the case of `COc1ccc(N2N=C(c3ccc4c(c3)OCCO4)CC2c2cccc(NC(=O)CCCNS(=O)(=O)c3ccc(F)cc3)c2)cc1` (centres undefined), the growth is reported as -92.8% (active). In the case of `CC(=O)Nc1ccc(-n2cnc3cc(-c4ccc(O)cc4)ccc32)cc1F`, the growth is reported as 4.96% (active). `O=C1NC(=NC2CCCCCC2)N/C1=C\c1ccc2ncoc2c1` gave a growth of 30%. For `COC1=C[C@@]23CCC(=O)N2CCc2cc4c(cc2[C@H]3[C@H]1OC(=O)C(C)(C)O)OCO4`, the growth was 101%. With `CCN1CCN(Cc2ccc(C(=O)Nc3cccc(-c4cn(-c5ccc6oc(=O)ccc6c5)nn4)c3)cc2C(F)(F)F)CC1` the growth was -100% (active). `CN1C(=O)N(C)C2SC(N/N=C/c3cccs3)=NC21` (centres undefined) showed a growth of 16.1%. `CC(=O)Nc1ccc(-c2cn(-c3cccc(C(=O)Nc4cc(CN5CCOCC5)cc(C(F)(F)F)c4)c3)nn2)cn1` was tested, and the growth was -42.7% (active). `Cc1cc(C)cc(Oc2cccc(-c3c(C)nnn3C3CCN(CCN(C)C)CC3)n2)c1` was tested, and the growth was 37%. Work on `CC1=C(c2cc(-c3ccc(Cl)cc3)c(C#N)c(N)n2)C(c2ccccc2)NC(=S)N1` (centres undefined) yielded a growth of 49.5%. `Cc1ccc(-c2nc3ccc(C(=O)N=Nc4c(O)[nH]c5ccc(Br)cc45)cc3[nH]2)cc1` gave a growth of 32.6%. For `O=C(Nc1ccc(I)cc1F)c1cc(-c2ccc(F)cc2F)ccc1O`, the growth was 6.39% (active). Molecule `CN1CCc2c(sc3ncnc(N/N=C/c4ccc5ccccc5c4)c23)C1` has a growth of 78.1%. `COc1cc2c3c(n(CCCN4CCOCC4)c(=O)c2cc1OC)-c1nc2c(cc1C3=O)OCO2` showed a growth of 32.1%. `Cn1c(O)c(N=Nc2nc(-c3cc4ccccc4oc3=O)cs2)c2cc(Br)ccc21` showed a growth of 95.5%. With `COc1ccc(CCN2C(=O)/C(=C/c3csc(C#N)n3)SC2=S)cc1OC` the growth was 35%. `COc1ccc2c3nc4cc(C)c(C)cc4nc3n(CCN(C)C)c2c1` was tested, and the growth was -18% (active). Work on `C=C1CCC2C3(C)COC(c4c(F)cccc4F)OC3CCC2(C)C1CC(O)C1=CCOC1=O` (centres undefined) yielded a growth of 54.3%. For `Cc1cccc2cc(-c3cc(-c4ccccc4)nc(=S)[nH]3)c(Cl)nc12`, the growth was 91.4%. With `COc1ccc(/C=C/C(=O)c2ccc(N3CCN(C)CC3)cc2)c(C(F)(F)F)c1` the growth was 8.95% (active). In the case of `Cc1cccc(NC(=O)CSc2nc3ccc(F)cc3c(=O)n2-c2ccc(Cl)cc2)c1C`, the growth is reported as 88.8%. With `CC1(c2ccccc2)NC(=O)N(CC(=O)Nc2ccc(C(=O)/C=C/C=C/c3ccccc3)cc2)C1=O` (centres undefined) the growth was 21%. In the case of `CCOP(=O)(OCC)O[C@H]1CC[C@]2(C)[C@H]3CC[C@@H]4[C@@H]([C@](C)(O)CCC=C(C)C)CC[C@@]4(C)[C@]3(C)CC[C@H]2C1(C)C`, the growth is reported as 21.1%. In the case of `COc1cccc(-c2ccnc(/N=C(\N)Nc3ccc(S(=O)(=O)Nc4nc(C)cc(C)n4)cc3)n2)c1`, the growth is reported as 98%. With `COc1ccc2[nH]c(=O)c(CSc3cccc(N)c3)cc2c1` the growth was 4.43% (active). `C/C(=N\N=C\c1ccc(Cl)c([N+](=O)[O-])c1)c1ccc2c(c1)Nc1ccccc1S2` was tested, and the growth was 29.4%. Molecule `COc1cc(-c2nc3cc(Cl)c(Cl)cc3[nH]2)ccc1OCc1nnc(-c2ccc(Br)cc2)o1` has a growth of 46.1%. `O/N=C(\CSc1nnc(-c2c[nH]c3ccccc23)n1-c1ccccc1)c1ccc(Cl)cc1` gave a growth of 21.4%. Work on `CCOc1ccc(Nc2nc3ccccc3nc2Nc2ccc(OCC)cc2)cc1` yielded a growth of 47.4%.
